Shown are actives, neighbours in structure and some others; about 7.4% of the full set was active somewhere.
Rab9 promoter act = activates the Rab9 promoter. Huh7 Rab9 promoter-luciferase reporter, luminescence, 24 h. Potency, µM (titrated, usually from 9.22 µM), without a hit: at the top dose activation, negative = inhibition, usual class: activators. actives 2.8% (n = 320,000); also: % of control where 0% means no effect; nearly all actives have a fitted effect of over 60% in size
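Luciferase signal after 10 min detection reagent at ambient indicates Rab9 promoter upregulation; stably transfected Huh7 cells were treated 24 h with compound in DMSO at 37 °C, 5% CO2.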
ELG1 genotoxic = genotoxicity induction in ELG1-luciferase HEK293T cells. Potency, µM (doses to about 46 µM), for inactives: at the top dose activity change, positive = activation, hits mostly activators. AID 504466. HEK293T ELG1-luciferase reporter, luminescence, 16 h. actives 1.3% (n = 330,000); also: % of control where 0% means no effect; nearly all actives have a fitted effect of over 60% in size
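16 hr compound incubation (37 °C, 5% CO2) of HEK293T cells carrying luciferase-tagged ELG1; luciferase then measured by ONE-Glo luminescence after 30 min at RT.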
FLuc counter = inhibits or activates purified firefly luciferase, miR-21 counter-screen. purified FLuc, Km substrates, luminescence inhibition. Potency, µM (titrated, usually from 57.5 µM), without a hit: top-dose activity change, negative = inhibition, hits mostly inhibitors. actives 6.9% (n = 360,000);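 also: plate controls were vehicle for no effect and reference inhibitor for full effect; nearly all actives have a fitted effect of over 55% in size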
Target sequence (P08659 whole entry, looked up): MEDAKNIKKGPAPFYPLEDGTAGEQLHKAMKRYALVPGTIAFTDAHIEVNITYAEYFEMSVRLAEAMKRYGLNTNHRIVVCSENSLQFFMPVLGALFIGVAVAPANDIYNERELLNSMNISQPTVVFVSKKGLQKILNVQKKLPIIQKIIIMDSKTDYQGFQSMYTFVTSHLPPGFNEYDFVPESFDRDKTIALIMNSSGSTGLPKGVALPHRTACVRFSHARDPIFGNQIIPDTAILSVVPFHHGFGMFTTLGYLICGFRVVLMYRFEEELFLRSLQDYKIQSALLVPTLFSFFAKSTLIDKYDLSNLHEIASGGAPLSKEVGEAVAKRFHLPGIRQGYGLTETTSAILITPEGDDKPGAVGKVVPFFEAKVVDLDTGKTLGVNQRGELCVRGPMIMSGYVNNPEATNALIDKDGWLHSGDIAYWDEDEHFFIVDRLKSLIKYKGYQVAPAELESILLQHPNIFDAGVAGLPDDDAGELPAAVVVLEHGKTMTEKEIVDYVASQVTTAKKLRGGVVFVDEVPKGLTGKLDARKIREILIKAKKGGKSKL
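Purified P. pyralis luciferase (10nM final) with 10uM D-luciferin and 10uM ATP (Km levels) in 50mM Tris acetate pH 7.5, 10mM Mg acetate, 0.01% Tween-20, 0.05% BSA; qHTS 6-point titration, ~60 µM downward; luminescence read.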
SMN2 splice enh = SMN2 splice variant enhancement; HEK293 SMN2-luciferase splicing reporter, luminescence, 30-36 h; Potency, µM (highest dose often 46.1 µM), for the others: at the highest dose activity change, positive = activation, hits mostly activators; actives 2.8% (n = 210,000); AID 1458; also: % of control where 0% means no effect; nearly all actives have a fitted effect of over 55% in size
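HEK293 cells carry an SMN2 minigene-luciferase reporter in which exon 7 inclusion puts luciferase in frame. Cells were seeded at 2000 cells/well, attached for 10-12 hours, then exposed to compounds for 30-36 hours at 37C before ONE-Glo luminescence.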
NPC1 prom act = activates the NPC1 promoter | Potency, µM (series often up to 9.22 µM), inactives show at the highest dose activation, actives largely listed as activators | AID 485313 | actives 2.4% (n = 320,000) | Huh7 NPC1 promoter luciferase reporter, 24 h; also: % of control where 0% means no effect; nearly all actives have a fitted effect of over 60% in size
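NPC1 promoter–luciferase Huh7 cells; 24 h compound; luminescence.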
An asterisk follows results filed as active; ? = inconclusive; nt = no result given; [ ] = dose if it differs, or a comment. Calls follow the shape of the dose curve; as a rule, active = well fitted curve in the direction sought with a large enough effect; inconclusive = small, poorly fitted or top-dose-only effect, or another doubt; inactive = no such curve, though single readings can be large; an effect the other way counts as inactive or inconclusive. Potency is read from the fitted curve at half-maximal effect.

SMILES	Rab9 promoter act	ELG1 genotoxic	FLuc counter	SMN2 splice enh	NPC1 prom act
O=c1cc(O)c2ccc(O)cc2o1	8%	1%	-1%	nt	0%
CN(Cc1ccccc1)S(=O)(=O)c1nnc(NC(=O)c2ccccc2Cl)s1	nt	nt	-2%	nt	nt
O=C(NNC(=S)Nc1cccc(Cl)c1)c1ccccc1	23%	7%	?	nt	?
NCCC[C@@H](N)C(=O)O	nt	nt	nt	-7%[9.22 µM]	nt
CCOc1ccc(NC(=O)CCc2nc3cccnc3n2Cc2ccc(OC)cc2)cc1	nt	nt	-4%	-2%	nt
Cc1ccccc1Cn1nnc2c(=O)[nH]c(C3CCN(C(=O)c4ccccc4)CC3)nc21	nt	nt	0%	-4%	nt
Cc1sc(NC(=O)c2ccco2)c(CN2CCN(c3ccc(F)cc3)CC2)c1C	0%	-3%	?	-21%	0%
N/C(=N\OC(=O)c1ccccc1)c1ccn[nH]1	3.5µM*	10µM*	6.7µM*	nt	2.2µM*
O=C(O)CSc1cc(C(=O)c2ccccc2O)cn2c(=O)c3c4c(sc3nc12)CCCC4	2%	12%	4.3µM*	nt	1%
C=CCN=Cc1sc2ccc(OCC)cc2c1O	2.8µM*	?	8.5µM*	nt	3.2µM*
Cc1cs/c(=N\N=C\c2ccccc2)n1Cc1ccco1	8%	3%	21µM*	-17%	10%
COC(=O)C1(C(=O)OC)Cc2conc2[C@H]1c1ccccc1	nt	nt	nt	-4%	nt
Cc1ccsc1C=C1C(=O)c2ccccc2C1=O	?	2%	1.3µM*	9%	?
COc1ccccc1C(=O)Nc1cccc(NC(C)=O)c1	-5%	-1%	?	-11%	0%
COc1ccc(-c2cc(C)no2)cc1S(=O)(=O)NCc1cccs1	nt	nt	4%	nt	nt
COc1cc(C(=O)Nc2cccc(NC(=O)c3cccs3)c2)cc(OC)c1OC	-2%	-3%	24µM*	nt	-7%
O=C(Nc1cccnc1Cl)c1cc2c(s1)-c1ccccc1OC2	?	11%	?	nt	?
C/C(=N\NC(=O)c1cc(Br)ccc1O)c1cccc(NC(=O)c2ccccc2F)c1	-5%	10%	?	nt	-1%
COC(=O)c1cccc(CSc2nc3ccccc3[nH]2)c1	?	?	7.6µM*	3.2µM*	2.5µM*
O=C(COc1ccccc1)OCc1csc(Nc2ccccc2)n1	0%	-2%	?	11%	2%
COc1ccc(OC)c(NC(=O)c2ccc3c(c2)OCO3)c1	13%	8%	21µM*	nt	15%
COc1cccc(-c2nnc(-c3ccco3)o2)c1	2.5µM*	?	9.5µM*	11µM*	2.5µM*
Cc1cc(C(=O)COC(=O)c2ccccc2O)c(C)n1CC1CCCO1 (stereo not given)	-29%	-9%	0.085µM*	nt	-27%
CCCC(=O)c1cc(O)c(O)cc1O	nt	nt	nt	0%	nt
Cc1cc(N2CCN(C)CC2)n2nc(-c3ccc(Cl)cc3)nc2n1	-6%	5%	-18%	-11%[9.22 µM]	0%
SMILES	Rab9 promoter act	ELG1 genotoxic	FLuc counter	SMN2 splice enh	NPC1 prom act
COc1ccc(/C=N/NC(=O)c2ccccc2Cl)cc1CSc1nc2ccccc2s1	2%	?	-1%	-43%	-17%
CCCn1nnc(NC(=O)c2ccc(Cl)cc2Cl)n1	3.2µM*	9.2µM*	19µM*	88%	3.2µM*
CCn1c(CCNC(=O)c2cccs2)nnc1SCC(=O)Nc1ccc(Cl)cc1	-3%	12%	17µM*	-22%	0%
COc1ccc(-c2nc(CCl)cs2)cc1	?	?	9.5µM*	5%	18%
O=C(c1cc2ccccc2oc1=O)N(Cc1ccccc1F)C1CCS(=O)(=O)C1 (stereo not given)	?	?	17µM*	nt	24%
Cc1ccc(NC(=S)N2CCC(O)CC2)c(C)c1	-1%	-4%	-3%	-4%	-8%
COC(=O)Cc1[nH]n(-c2nc3ccccc3s2)c(=O)c1C(C)=O	15%	?	9.5µM*	-19%	11%
Cc1ccc(CO/N=C/C2=C(Cl)c3ccccc3CC2)cc1	nt	nt	-19%	-9%	nt
O=C(c1ccc2c(c1)CCCC2)N1CCN(c2nc3ccc(F)cc3s2)CC1	nt	nt	-7%	nt	nt
CCCn1c(=O)c2ccccc2n2c(SCC(=O)c3cc(C)n(CC4CCCO4)c3C)nnc12 (stereo not given)	3%	2%	-6%	-11%	-2%
CCOc1ccc(C(c2c(O)cc(C)n(CCOC)c2=O)N2CCN(c3ccc(F)cc3)CC2)cc1 (stereo not given)	nt	nt	-16%	nt	nt
CCN(Cc1ccccc1)C(=O)Cn1c(=O)n(-c2ccc(Cl)cc2)c(=O)c2c(C)c(C(=O)N(C)C)sc21	nt	nt	2%	nt	nt
COC(=O)C1C(=O)c2c([nH]c(C(=O)OC3CCCCC3)c2C)CC1C (stereo not given)	2.8µM*	?	1.7µM*	13µM*	2.8µM*
Cc1ccc2nc(-c3ccccn3)oc2c1	0.63µM*	?	1.9µM*	7.1µM*	1.6µM*
COc1cccc(NC(=O)c2cccc(C(=O)Nc3cccc(OC)c3)c2)c1	10%	13%	-1%	nt	10%
CCOc1ccc2nc(NC(=O)CN3CCN(c4ccccn4)CC3)sc2c1	nt	nt	?	-39%	nt
COC(=O)c1oc2ccc(Cl)cc2c1N	21%	11%	2%[2.3 µM]	?	16%
O=C(O)c1ccc(-c2nc(-c3ccc(Cl)c(Cl)c3)cs2)cc1	?	0%	13µM*	129%	3.2µM*
COc1ccc(C(=O)Nc2cccc(/C(C)=N/NC(=O)c3ccc([N+](=O)[O-])cc3)c2)cc1OC	2%	12%	5.4µM*	-5%	7%
O=C(/C=C/c1ccc(OC2CSC2)cc1)c1ccccc1	1.8µM*	?	0.54µM*	13%	3.5µM*
N/C(=N\OC(=O)Cc1ccc(Cl)cc1)c1cccnc1	-4%	1%	?	-19%	0%
Cc1nc(N2CCOCC2)c2nc(-c3ccccc3)n(CC3CCN(C)CC3)c2n1	nt	nt	nt	-14%	nt
CCCCc1ccc(NC(=O)Nc2cccnc2)cc1	?	?	6µM*	nt	?
CCCOc1ccc(-c2nc3ccccc3c(=O)o2)cc1	nt	nt	0.67µM*	16µM*	nt
FCCCOc1ccc(-c2ccnc(-c3ccccc3)n2)cc1	20%	-1%	12µM*	-8%	11%
COc1cc2oc(=O)c(CC(=O)NCc3ccc(OC)c(OC)c3)c(C)c2cc1Cl	nt	nt	4%	0%	nt
Cn1c(/C(C#N)=C/c2cccc(O)c2)nc2ccccc21	?	?	13µM*	?	28%
CCCOc1ccc(-c2nc(N3CCC(C)CC3)c3ccccc3n2)cc1	nt	nt	-5%	-10%	nt
CC1(c2ccccc2)CC(c2ccccc2)=Nc2ccccc2N1 (stereo not given)	-1%	11%	-17%	nt	3%

Assay outcomes: PubChem, National Center for Advancing Translational Sciences (NCATS)
